Here are results for 16 sequences from the supplement of paper PMC6555819.

What all share (assay): PBM binding z-score (relative to random genomic background probes); higher = stronger binding; sequences stand for … in GC…GCGATTGACAGCGTAGAATGAAGG
Assay [1] has as its system RARb homodimer (NR concentration 270 nM). An outline of the steps: (§1)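 Ligand-free nuclear receptor dimers were bound for 1 h to custom Agilent 4×180K protein-binding microarrays. Detection used antibodies against each partner (one per run). Binding z-scores rest on regression-normalized fluorescence, with random background probes as the reference.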
In assay [2] the test system is RARg:RXRa (NR concentration 270 nM, RXRa partner concentration 90 nM). In outline: as §1
Assay [3] deals with RARg homodimer (NR concentration 270 nM). An outline of the steps:
as §1

Assay [4] deals with RXRa DBDmut IVT, anti-RXR (DBD mutation: RXRa K156A/R161A, NR concentration 90 nM). In outline: as §1
Assay [5] has as its system RXRa homodimer (NR concentration 180 nM). An outline of the steps: as §1
Assay [6] deals with THRa:RXRa (NR concentration 90 nM, RXRa partner concentration 90 nM). In outline: as §1
Assay [7] concerns THRa homodimer (NR concentration 90 nM). In outline: as §1
In assay [8] the test system is VDR:RXRa (NR concentration 270 nM, RXRa partner concentration 90 nM). An outline of the steps:
as §1

Assay [9] deals with VDR homodimer (NR concentration 270 nM). In outline:
as §1

As to TCGAGTAGGTTCGTCGGGGCATTCAGCCAACATA, the PBM binding z-score in [1] was 0.49; in assay [2], 0.1; in assay [3], -0.361; in assay [4], 2.31; in assay [5] it was 0.365; in assay [6], 0.871. The PBM binding z-score in assay [7] worked out at 0.192; in assay [8] it was 1.79; in assay [9] it was 2.33.
Take GTACCAAGGTGAATAAGTCGTTGATGAGTAGGCG: the PBM binding z-score in assay [1] is 0.43; in [2], 0.827; in assay [3], 0.671; in [4], -0.0366; in [5], 0.742; in assay [6], 1.21. In addition, the results for the PBM binding z-score in [7], in [8] and in [9] were 0.531, 0.0767 and 0.148, respectively.
Consider TCTTGTAGATAAAGCAGGTTAAGAAAGCCTGAGT, for which the PBM binding z-score worked out at 0.29 in assay [1]; 0.138 in assay [2]; 0.0703 in assay [3]; 0.785 in [4]; 0.499 in assay [5]; 0.47 in assay [6]. For the same sequence, the PBM binding z-score in [7] is -0.334; in [8], 0.751; in assay [9], 0.374.
As to TCTTGTAGATCAACAGGAGGTTTAGAAAGATCGA, the PBM binding z-score was -0.821 in assay [1]; -0.145 in [2]; -0.083 in assay [3]; 0.348 in assay [4]; -0.0846 in assay [5]; -0.426 in assay [6]. In addition, the results for the PBM binding z-score in assay [7], in assay [8] and in assay [9] were -0.597, 0.171 and -0.584, respectively.
On to ATCTCTAGGTAAGACTCAGTTCAATGAAGAACGC, for which the PBM binding z-score in assay [1] amounted to 0.915; in assay [2] it was 0.919; in assay [3], 0.623; in assay [4], 0.822; in [5], 0.539; in [6] it was 1.29. Moreover, the PBM binding z-score came to 0.873 in [7], 1.07 in [8] and 2.32 in assay [9].
As to GCTATTAGTTGCAAGGGCAACCGAATGATTCTCG, the PBM binding z-score in assay [1] turned out to be 1.12; in assay [2] it was 0.13; in assay [3], 0.552; in assay [4] it was 0.914; in assay [5], 0.35; in [6], 0.666. Also, the figures for the PBM binding z-score in assay [7], in assay [8] and in assay [9] were 0.326, 0.134 and 0.363, respectively.
Take GTACCAAGGTAAATAGGTCGTTGATGAGTAGGCG: the PBM binding z-score was 0.723 in assay [1]; 0.808 in assay [2]; 0.391 in assay [3]; -0.235 in assay [4]; 0.953 in [5]; 0.973 in assay [6]. In addition, the PBM binding z-score is -0.00878 in assay [7], 0.336 in assay [8] and 0.628 in assay [9].
Take GGAACGAGGGCAAAGTTGGTAGCATCTGTCGACG: the PBM binding z-score was found to be 1.14 in [1]; 1.46 in [2]; 1.52 in assay [3]; 2.47 in assay [4]; 1.14 in assay [5]; 1.09 in [6]. In addition, the PBM binding z-score in [7] is -0.0808; in assay [8], 1.14; in assay [9], 1.46.
Regarding CCTACTGGGCCATAGGTCATTGATTCCAATGCTC, the PBM binding z-score came out at 2.63 in assay [1]; 2.89 in [2]; 1.95 in assay [3]; 0.122 in [4]; 2.63 in [5]; 1.61 in [6]. In addition, the values for the PBM binding z-score in assay [7], in assay [8] and in assay [9] were 0.173, 2.17 and 0.271, respectively.
On to CCTACTGGGCCATTCAGAGTTCATTGATCATATG, for which the PBM binding z-score in assay [1] was 2.64; in assay [2] it was 2.54; in assay [3], 1.23; in [4], 2.26; in assay [5] it was 1.28; in assay [6] it was 1.12. Moreover, the PBM binding z-score amounted to 0.0171 in assay [7], 3.5 in [8] and 5.74 in [9].
In the case of TCAGAAAGGTGAAGGTAACTCAGGTACGCAGTCG, the PBM binding z-score turned out to be 2.08 in assay [1]; 2.32 in assay [2]; 2.52 in assay [3]; 1.64 in assay [4]; 2.41 in assay [5]; 2.01 in assay [6]. Besides, the PBM binding z-score is 0.472 in assay [7], 1.35 in assay [8] and 0.477 in assay [9].
For TTGAGTAGGTTACCAATGGGGCATTCAGCTTTCT, the PBM binding z-score is 1.02 in [1]; 1.46 in assay [2]; 0.739 in [3]; 0.192 in assay [4]; 0.569 in assay [5]; 0.168 in [6]. Besides, the figures for the PBM binding z-score in assay [7], in assay [8] and in assay [9] were -0.426, 0.365 and 0.0569, respectively.
For the sequence TAAATGAGGTTATAAGATCAGGGAACGTTGCAAA, the PBM binding z-score was determined as 0.147 in assay [1]; 1.79 in assay [2]; 0.975 in assay [3]; 1.21 in assay [4]; 2.24 in assay [5]; 1.9 in assay [6]. Besides, the PBM binding z-score in [7] is 0.348; in assay [9], 0.859.
Regarding CCTCGGAGGACAGCAGGAGGTCAGAGCTGCCAGA, the PBM binding z-score in [1] is 3.24; in assay [2], 3.07; in assay [3], 2.93; in assay [4] it was -0.25; in [5], 1.56; in [6], 2.41. The PBM binding z-score in assay [7] stood at 0.786; in assay [9], 0.762.
Consider CTTGCTAGGTCAATGGTCAGCTAAAGCAGCTCGC, for which the PBM binding z-score is 2.82 in [1]; 3.48 in assay [2]; 4.68 in assay [3]; 1.61 in assay [4]; 2.34 in assay [5]; 2.13 in [6]. The values for the PBM binding z-score in assay [7] and in [9] were 0.43 and -0.158, respectively.
On to TCTTGTAGATCAGCAGTTTAAGAAAGCTGGCCAA, for which the PBM binding z-score was -0.447 in assay [1]; -0.29 in [2]; -0.416 in assay [3]; 0.659 in [4]; -0.0867 in [5]; -0.138 in assay [6]. In addition, the PBM binding z-score in assay [7] was -0.319; in assay [9], 0.0603.
